These results are taken from PubChem BioAssay (NCI).

“And” between values parts separate entries of the source, which are not always exact repeats. Equal values may be shown once. This is part of a sample that, as a whole, favours compounds with a hit. Of some 83,000 tested, about 20% had one in any assay.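 Cells were grown in 96-well plates and exposed to the test compound at a single concentration for 48 hours; results are reported as percent growth, with values below 10 considered active.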 The source made the active and inactive calls.

The first assay concerns NCI-H322M lung. Kind of assay: NCI-60 one-dose screen, 48 h (100 = growth as untreated, 0 = no growth, -100 = all killed). To be noted: 10 µM unless noted.
As for `COc1ccc(NC2=C(I)C(=O)C(C)=C(C)C2=O)cc1`, the growth is 95% (inactive).

Take `CC(=O)Nc1cccc(-n2c(COc3ccc(Br)cc3)nc3ccccc32)c1`: the growth was 103% (inactive) and 104% (inactive).

With `CCCSc1nnc(-c2sc3nc4ccccc4n3c2C)o1`, the growth was 102% (inactive).

On to `COc1cc(/C=N/NC(=O)c2ccc(OCc3nc4ccc(C)cc4[nH]3)cc2)cc(OC)c1OC`, for which the growth is 66.2% (inactive).

Regarding `COc1cc(CNC(=O)C[C@H](C)CCC=C(C)C)ccc1OCc1cn(-c2ccccc2Cl)nn1`, the growth was 91.3% (inactive).

Consider `Cc1ccc(C(=O)Nc2cc(-n3ccnc3)cc(C(F)(F)F)c2)cc1-n1cc(-c2cnc3cccnn23)nn1`, for which the growth is 113% (inactive).

On to `O=C(Nc1ccc(Cl)c(C(F)(F)F)c1)N1CCN(c2cc(-c3cn(-c4ccccc4)nc3-c3cccc(O)c3)ccn2)CC1`, for which the growth was 14.8% (inactive).

With `FC(F)(F)CN1CCN(CCn2c(C(F)(F)F)cc3c(Cl)ncnc32)CC1`, the growth was -22.9% (active).

Regarding `COc1cccc(C(N)=Nc2ccc(OCCCCCCCCn3cncn3)cc2)c1`, the growth is 58.1% (inactive).

`Nc1nnc(-c2cncc(Br)c2)c(-c2c[nH]c3ccc(Br)cc23)n1`: the growth is 78.2% (inactive).

On to `Nc1cc(-c2c[nH]c3ccc(Cl)cc23)nc2cc(-c3c[nH]c4ccccc34)nn12`, for which the growth was 5.87% (active).

On to `CN(C)CCOc1ccc(C(=O)C2[C@H](c3ccc(Cl)cc3)[C@@H](c3ccccc3)NC23C(=O)Nc2ccc(Cl)cc23)cc1` (stereo partly drawn), for which the growth is -91.1% (active).

Turning to `O=C(NNC(=S)NC(=O)c1ccccc1)c1ccc(OCc2nc3ccc(Cl)cc3[nH]2)cc1`, the growth is -41.5% (active).

For `O=C(c1ccc(Cl)cc1)C1[C@H](c2ccccc2Cl)[C@@H](c2ccccc2)NC12C(=O)Nc1ccc(Br)cc12` (stereo partly drawn), the growth was -47.3% (active).

As for `COc1ccc(CCC2NCCc3c(Br)c4c(c(OC)c32)OCO4)cc1` (stereo not drawn), the growth is 14.6% (inactive).

Regarding `O=C(Nc1ccc(Br)cc1)Nc1ccc(-c2ccc3c(c2)NC(=O)/C3=C\c2ccc[nH]2)cc1`, the growth is 46.1% (inactive).

Regarding `O=C(Nc1ccc(S(=O)(=O)N2CCCCC2)cc1)C(Cl)Cl`, the growth is 114% (inactive).

Regarding `O=C(N/N=C/c1ccc(Br)o1)c1[nH]c2ccc(Br)cc2c1-c1ccccc1`, the growth was 15% (inactive).

As for `COc1cc(/C=C/C(=O)c2ccc(S(=O)(=O)NCCNc3nc(N(C)C)nc(N4CCOCC4)n3)cc2)cc(OC)c1OC`, the growth is 57.2% (inactive).

Take `CCCCNC(=S)Nc1ccc(OCc2nc3ccc(Cl)cc3[nH]2)cc1`: the growth was 57% (inactive).

In the case of `COc1ccc(-c2cc(C(=O)N=Nc3c(O)[nH]c4ccc(Cl)cc34)c3ccccc3n2)cc1OC`, the growth was 102% (inactive).

Consider `NS(=O)(=O)c1cccc(Nc2nc(SCC(=O)c3ccc(F)cc3)nc3ccccc23)c1`, for which the growth was 22.9% (inactive).

For the molecule `COc1ccc2[nH]c(O)c(N=Nc3nc(-c4ccccc4)cs3)c2c1`, the growth is 26.5% (inactive).

Regarding `COc1ccc(OC)c(Cn2cc(C#N)c(N)c2C(=O)c2ccc(Br)cc2)c1`, the growth is 85.8% (inactive).

For `CC1=C(C)C(=O)C(N2CCSCC2)=CC1=O`, the growth is 96.9% (inactive).

As to `N#Cc1c(-c2ccc(F)cc2)nc(SCc2ccc(F)cc2)nc1N1CCNCC1`, the growth was 36.1% (inactive).

Consider `COc1ccc2[nH]cc(-c3cc4nc(-c5cn(C)c6ncccc56)cc(N)n4n3)c2c1`, for which the growth is 37.1% (inactive).

In the case of `O=C1Nc2ccccc2/C1=C\c1ccc(OCC(=O)c2ccc(Br)cc2)cc1`, the growth was 87.5% (inactive).

With `Nc1nn2c(-c3cc4ccccc4oc3=O)ccnc2c1N=Nc1ccccc1`, the growth was 65.4% (inactive).

With `O=c1c(-c2nc(-c3ccccc3)c(-c3ccccc3)[nH]2)coc2ccc(F)cc12`, the growth is 73.1% (inactive).

Consider `Cc1ccccc1Nc1nnc(-c2c[nH]c3ccccc23)o1`, for which the growth was 38.2% (inactive).

Regarding `O=CNc1cccc(-n2cnc3cc(-c4ccc(O)cc4)ccc32)c1`, the growth is 68.1% (inactive).

`CC1(C)CC(=O)C2=C(C1)OC(N)=C(c1nc3ccccc3[nH]1)C2c1ccc(Cl)cc1` (stereo not drawn): the growth is 51.3% (inactive) and 101% (inactive).

Regarding `CN1C(=O)/C(=C\C(=O)c2cc3ccccc3oc2=O)c2ccccc21`, the growth is 98.7% (inactive).

With `Cc1cc(N=C(N)c2ccccc2)ccc1OCCCCCCCCn1ccnc1`, the growth was 18.7% (inactive).

For `Cc1ccc(C2CC(c3ccc(NC(=S)Nc4ccccc4)cc3)=NN2c2ccc(S(N)(=O)=O)cc2)cc1` (stereo not drawn), the growth is 45.6% (inactive).

Take `COc1cc(CNC(=O)[C@]23CCC(C)(C)CC2C2=CCC4[C@@]5(C)CCC(OC(C)=O)C(C)(C)C5CC[C@@]4(C)[C@]2(C)CC3)ccc1OCc1cn(-c2ccc(Cl)cc2Cl)nn1` (stereo partly drawn): the growth was 94.1% (inactive).

With `Nc1ccc(-c2ccc3ncnc(N4CCc5cc(F)c(Cl)cc54)c3c2)cn1`, the growth is -2.2% (active).

A further assay relates to HOP-62 NSCLC. Described as above. To be noted: 10 µM unless noted.
Take `COc1ccc(NC2=C(I)C(=O)C(C)=C(C)C2=O)cc1`: the growth is 85.4% (inactive).

As for `CC(=O)Nc1cccc(-n2c(COc3ccc(Br)cc3)nc3ccccc32)c1`, the growth is 119% (inactive) and 114% (inactive).

For the molecule `CCCSc1nnc(-c2sc3nc4ccccc4n3c2C)o1`, the growth was 132% (inactive).

`COc1cc(/C=N/NC(=O)c2ccc(OCc3nc4ccc(C)cc4[nH]3)cc2)cc(OC)c1OC`: the growth was 62.5% (inactive).

Regarding `COc1cc(CNC(=O)C[C@H](C)CCC=C(C)C)ccc1OCc1cn(-c2ccccc2Cl)nn1`, the growth is 79.3% (inactive).

Consider `Cc1ccc(C(=O)Nc2cc(-n3ccnc3)cc(C(F)(F)F)c2)cc1-n1cc(-c2cnc3cccnn23)nn1`, for which the growth was 107% (inactive).

With `O=C(Nc1ccc(Cl)c(C(F)(F)F)c1)N1CCN(c2cc(-c3cn(-c4ccccc4)nc3-c3cccc(O)c3)ccn2)CC1`, the growth was 14.5% (inactive).

As to `FC(F)(F)CN1CCN(CCn2c(C(F)(F)F)cc3c(Cl)ncnc32)CC1`, the growth is 40.2% (inactive).

With `COc1cccc(C(N)=Nc2ccc(OCCCCCCCCn3cncn3)cc2)c1`, the growth was 16.2% (inactive).

With `Nc1cc(-c2c[nH]c3ccc(Cl)cc23)nc2cc(-c3c[nH]c4ccccc34)nn12`, the growth is -48% (active).

For `CN(C)CCOc1ccc(C(=O)C2[C@H](c3ccc(Cl)cc3)[C@@H](c3ccccc3)NC23C(=O)Nc2ccc(Cl)cc23)cc1` (stereo partly drawn), the growth was -82.6% (active).

Turning to `O=C(NNC(=S)NC(=O)c1ccccc1)c1ccc(OCc2nc3ccc(Cl)cc3[nH]2)cc1`, the growth was -64.3% (active).

As for `O=C(c1ccc(Cl)cc1)C1[C@H](c2ccccc2Cl)[C@@H](c2ccccc2)NC12C(=O)Nc1ccc(Br)cc12` (stereo partly drawn), the growth was -88% (active).

`COc1ccc(CCC2NCCc3c(Br)c4c(c(OC)c32)OCO4)cc1` (stereo not drawn): the growth was 18.1% (inactive).

On to `O=C(Nc1ccc(Br)cc1)Nc1ccc(-c2ccc3c(c2)NC(=O)/C3=C\c2ccc[nH]2)cc1`, for which the growth is 53.1% (inactive).

In the case of `O=C(Nc1ccc(S(=O)(=O)N2CCCCC2)cc1)C(Cl)Cl`, the growth was 108% (inactive).

With `O=C(N/N=C/c1ccc(Br)o1)c1[nH]c2ccc(Br)cc2c1-c1ccccc1`, the growth was -28.6% (active).

As to `COc1cc(/C=C/C(=O)c2ccc(S(=O)(=O)NCCNc3nc(N(C)C)nc(N4CCOCC4)n3)cc2)cc(OC)c1OC`, the growth is -19.1% (active).

As to `CCCCNC(=S)Nc1ccc(OCc2nc3ccc(Cl)cc3[nH]2)cc1`, the growth is 49.5% (inactive).

As for `COc1ccc(-c2cc(C(=O)N=Nc3c(O)[nH]c4ccc(Cl)cc34)c3ccccc3n2)cc1OC`, the growth is 123% (inactive).

`NS(=O)(=O)c1cccc(Nc2nc(SCC(=O)c3ccc(F)cc3)nc3ccccc23)c1`: the growth was 5.89% (active).

As to `COc1ccc2[nH]c(O)c(N=Nc3nc(-c4ccccc4)cs3)c2c1`, the growth is 21.3% (inactive).

For the molecule `CC1=C(C)C(=O)C(N2CCSCC2)=CC1=O`, the growth was 99.1% (inactive).

As to `N#Cc1c(-c2ccc(F)cc2)nc(SCc2ccc(F)cc2)nc1N1CCNCC1`, the growth is -65.4% (active).

For the molecule `COc1ccc2[nH]cc(-c3cc4nc(-c5cn(C)c6ncccc56)cc(N)n4n3)c2c1`, the growth was 19.8% (inactive).

Regarding `O=C1Nc2ccccc2/C1=C\c1ccc(OCC(=O)c2ccc(Br)cc2)cc1`, the growth is 104% (inactive).

On to `Nc1nn2c(-c3cc4ccccc4oc3=O)ccnc2c1N=Nc1ccccc1`, for which the growth was 22.3% (inactive).

For the molecule `O=c1c(-c2nc(-c3ccccc3)c(-c3ccccc3)[nH]2)coc2ccc(F)cc12`, the growth is 70.1% (inactive).

Take `O=CNc1cccc(-n2cnc3cc(-c4ccc(O)cc4)ccc32)c1`: the growth is 42.6% (inactive).

Take `CC1(C)CC(=O)C2=C(C1)OC(N)=C(c1nc3ccccc3[nH]1)C2c1ccc(Cl)cc1` (stereo not drawn): the growth is 87% (inactive) and 116% (inactive).

With `CN1C(=O)/C(=C\C(=O)c2cc3ccccc3oc2=O)c2ccccc21`, the growth is 54.4% (inactive).

Take `Cc1cc(N=C(N)c2ccccc2)ccc1OCCCCCCCCn1ccnc1`: the growth was -14.4% (active).

Consider `Cc1ccc(C2CC(c3ccc(NC(=S)Nc4ccccc4)cc3)=NN2c2ccc(S(N)(=O)=O)cc2)cc1` (stereo not drawn), for which the growth was 34.6% (inactive).

On to `COc1cc(CNC(=O)[C@]23CCC(C)(C)CC2C2=CCC4[C@@]5(C)CCC(OC(C)=O)C(C)(C)C5CC[C@@]4(C)[C@]2(C)CC3)ccc1OCc1cn(-c2ccc(Cl)cc2Cl)nn1` (stereo partly drawn), for which the growth was 105% (inactive).

In the case of `Nc1ccc(-c2ccc3ncnc(N4CCc5cc(F)c(Cl)cc54)c3c2)cn1`, the growth was 37.5% (inactive).
